PubChem BioAssay (NCATS)
Records with an inconclusive call do not appear. A call without a number means that no potency is given here. The source made the active and inactive calls. Calls come from the whole dose curve.

Molecular target: Atrial natriuretic peptide receptor 1 (Homo sapiens) (UniProt P16066)
Experiment: Natriuretic polypeptide receptor (hNpr1) antagonism - Pilot CMLD screen (AID 1347052);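 note: cGMP level read as GloSensor luciferase luminescence after agonist stimulation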
Conditions: HEK293 hNpr1 GloSensor cGMP luminescence, ANP-stimulated; series mostly up to 9.22 µM
Potency is the fitted concentration of half-maximal effect.

Sequence of Atrial natriuretic peptide receptor 1 (Homo sapiens) (P16066 whole entry, looked up): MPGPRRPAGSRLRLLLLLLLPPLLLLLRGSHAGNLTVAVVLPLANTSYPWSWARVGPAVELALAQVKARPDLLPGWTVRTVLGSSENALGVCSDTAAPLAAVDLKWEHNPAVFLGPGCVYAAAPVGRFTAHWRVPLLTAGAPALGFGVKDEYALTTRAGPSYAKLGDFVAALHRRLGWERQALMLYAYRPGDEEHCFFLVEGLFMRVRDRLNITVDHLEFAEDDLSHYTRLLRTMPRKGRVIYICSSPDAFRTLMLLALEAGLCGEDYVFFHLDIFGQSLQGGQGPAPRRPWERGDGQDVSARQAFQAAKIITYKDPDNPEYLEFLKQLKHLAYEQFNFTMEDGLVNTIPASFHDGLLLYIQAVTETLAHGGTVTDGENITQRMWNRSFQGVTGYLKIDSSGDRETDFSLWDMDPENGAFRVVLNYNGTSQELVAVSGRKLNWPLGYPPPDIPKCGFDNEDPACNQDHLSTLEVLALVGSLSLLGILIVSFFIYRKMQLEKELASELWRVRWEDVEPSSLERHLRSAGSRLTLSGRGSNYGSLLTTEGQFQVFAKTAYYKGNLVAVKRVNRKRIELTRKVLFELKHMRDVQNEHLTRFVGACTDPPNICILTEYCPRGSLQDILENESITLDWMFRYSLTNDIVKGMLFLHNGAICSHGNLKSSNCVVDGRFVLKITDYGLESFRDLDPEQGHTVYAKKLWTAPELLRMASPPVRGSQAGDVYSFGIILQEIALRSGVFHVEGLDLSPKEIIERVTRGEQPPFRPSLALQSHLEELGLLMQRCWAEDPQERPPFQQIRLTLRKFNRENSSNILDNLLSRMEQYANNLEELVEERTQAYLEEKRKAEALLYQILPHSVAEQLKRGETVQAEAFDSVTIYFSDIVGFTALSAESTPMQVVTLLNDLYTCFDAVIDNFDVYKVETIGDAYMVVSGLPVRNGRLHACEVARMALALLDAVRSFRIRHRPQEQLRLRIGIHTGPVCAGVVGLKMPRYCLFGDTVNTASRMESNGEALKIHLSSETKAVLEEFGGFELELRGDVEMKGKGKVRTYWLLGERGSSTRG

**Q.** CCN(CCNC(=O)[C@H]1C=C(OC)C(=O)C[C@H](c2ccccc2)[C@@H]1C)C(C)=O was tested. Which Potency did it give?
**A.** The Potency was “inactive”.

**Q.** With CC1=C[C@@H](C)O[C@@]2(C1)C(=O)Nc1cccc(Br)c12 as the molecule, how does the Potency read?
**A.** Its Potency is “inactive”.

**Q.** With Cc1cccc(C)c1Nc1oc(-c2ccccc2)nc1-c1cccc2ccccc12 as the molecule, how does the Potency read?
**A.** Its Potency is “inactive”.

**Q.** With C[C@@H]1CC[C@H]2C(=O)N(Cc3cccc([N+](=O)[O-])c3)C[C@H](O)CN2[C@@H]1c1cccc(Br)c1 as the molecule, how does the Potency read?
**A.** The Potency was “inactive”.

**Q.** For CC(C)=CCCC(C)=CCN1C(=O)[C@]2(O[C@H](C)CC3=CCCC32)c2c(Br)cccc21 (some centres undefined), which Potency is on record?
**A.** Its Potency is “inactive”.

**Q.** For Cc1ccccc1Nc1oc(-c2ccccc2)nc1C=Cc1ccccc1, which Potency is on record?
**A.** Its Potency is “inactive”.

**Q.** For C=C(COC)C1=CCC(C(=O)OC)(C(=O)OC)[C@@H](C[N+](=O)[O-])c2ccccc21, which Potency is on record?
**A.** The Potency was “inactive”.

**Q.** CC(C)=CCCC(C)=CCN1C(=O)[C@@]2(C[C@@H](C)C[C@@H](C)O2)c2ccccc21 was tested. Which Potency did it give?
**A.** The Potency was “inactive”.

**Q.** With CC12C=C(C=Cc3ccc(C(F)(F)F)cc3)C(C)(C1)C(c1ccc(C(F)(F)F)cc1)CC2=O (centres undefined) as the molecule, how does the Potency read?
**A.** The Potency was “inactive”.

**Q.** Which Potency does the source give for COc1ccc2c(c1)[C@@]1(OCCC=C[C@@H]1C)C(=O)N2Cc1ccc(F)cc1 here?
**A.** Its Potency is “inactive”.

**Q.** For CCC=C1C(=O)[C@]2(C(=O)c3ccccc3)C[C@H]3CCC(CCC)(C2=O)[C@@]13OC, which Potency is on record?
**A.** The Potency was “inactive”.

**Q.** COc1ccc2c(c1)[C@@]1(OCCC=C[C@@H]1C)C(=O)N2CC=C(C)CCC=C(C)C was tested. Which Potency did it give?
**A.** The Potency was “inactive”.

**Q.** COc1cccc([C@@H]2Oc3ccc(OC)cc3C(=O)[C@@H]2OC(=O)N[C@H]2CCCc3ccccc32)c1 was tested. Which Potency did it give?
**A.** The Potency was “inactive”.

**Q.** How did the Potency turn out when CCCCCCCc1cc2ccccc2c2c(C(=O)OC)c(C(=O)OC)c(C(=O)OC)n12 was run?
**A.** Its Potency is “inactive”.

**Q.** Which Potency does the source give for Cc1cc(C)c(-c2cc([C@H](C)ON=C[C@@H](C)[C@H](OCc3ccccc3)C(C)C)on2)c(C)c1 here?
**A.** Its Potency is “inactive”.

**Q.** With COC(=O)C1=C(C(=O)OC)[C@@H]2N(C)c3ccccc3[C@@]23CCC(=O)N(Cc2cc(OC)c(OC)c(OC)c2)C3=N1 as the molecule, how does the Potency read?
**A.** The Potency was “inactive”.

**Q.** COCOc1c2c(c(OCOC)c3c(OCOC)cccc13)C(=NNS(=O)(=O)c1ccc(C)cc1)C1=C2CCCC1 was tested. Which Potency did it give?
**A.** The Potency was “inactive”.

**Q.** CC1=CC[C@@H](COc2ccccc2)O[C@@]2(C1)C(=O)Nc1ccccc12 was tested. Which Potency did it give?
**A.** The Potency was “inactive”.

**Q.** For C=C(C)C1CC23C(=O)[C@]4(C(=O)c5ccccc5)C[C@@]5(C)CCC(CC2C1(C)C)(C4=O)[C@@]35OC (some centres undefined), which Potency is on record?
**A.** Its Potency is “inactive”.

**Q.** Which Potency does the source give for CC(C)OC(=O)[C@H](C)NC(=O)N1CCc2nc(-c3ccccc3)c3c(c2C1)CO[C@@H](C)C3 here?
**A.** Its Potency is “inactive”.

**Q.** C=CCCCC=C(C)[C@H](OCc1ccc(OC)cc1)[C@H](CCC=C(C)C(N)=O)OC was tested. Which Potency did it give?
**A.** The Potency was “inactive”.

**Q.** CCOC(=O)C1(C(=O)OCC)CC2=C(C=CC3=C(C=C2)CC(C(=O)OCC)(C(=O)OCC)C3)C1 was tested. Which Potency did it give?
**A.** Its Potency is “inactive”.

**Q.** Cc1ccc2[nH]c3nc(CCCn4ccnc4-c4ccccc4)nnc3c2c1 was tested. Which Potency did it give?
**A.** The Potency was “inactive”.

**Q.** CCCCCCCC1=Cc2ccccc2C(CC(=O)c2ccccc2)N1C(=O)OC (centres undefined) was tested. Which Potency did it give?
**A.** Its Potency is “inactive”.

**Q.** Which Potency does the source give for CCCCCCCC1Cc2ccccc2C(C(C(=O)OC)C(=O)OC)N1C(=O)OC (centres undefined) here?
**A.** The Potency was “inactive”.

**Q.** With COC1=C[C@H](C(=O)NC2CCN(Cc3ccccc3)CC2)[C@@]2(C)Cc3ccccc3[C@@H]2CC1=O as the molecule, how does the Potency read?
**A.** Its Potency is “inactive”.

**Q.** How did the Potency turn out when COC(=O)N[C@H](C(C(=O)OC)=C(C)NCc1ccccc1)c1ccccc1 was run?
**A.** Its Potency is “inactive”.

**Q.** How did the Potency turn out when C[C@@H]1C=CCCO[C@]12C(=O)N(Cc1ccccc1C(F)(F)F)c1cccc(Br)c12 was run?
**A.** Its Potency is “inactive”.

**Q.** Which Potency does the source give for CCCCCCCC1=Cc2ccccc2C(C(C(=O)OC)C(=O)OC)N1C(=O)OC (centres undefined) here?
**A.** Its Potency is “inactive”.

**Q.** For CC(Nc1oc(-c2ccccc2)nc1-c1ccccc1)c1ccccc1 (centres undefined), which Potency is on record?
**A.** Its Potency is “inactive”.

**Q.** Which Potency does the source give for COc1cccc(C(CC2=CCCCC2)NC(=O)C(F)(F)F)c1 (centres undefined) here?
**A.** Its Potency is “inactive”.

**Q.** Which Potency does the source give for C=C(C(C)=O)C(O)c1ccco1 (centres undefined) here?
**A.** Its Potency is “inactive”.

**Q.** COC(=O)C(C(=O)OC)c1ccccc1[N+](=O)[O-] was tested. Which Potency did it give?
**A.** Its Potency is “inactive”.

**Q.** Which Potency does the source give for COc1ccc(-c2nc3c(c4c2C[C@H](c2ccccc2)OC4)CN(C(=O)C2CC2)CC3)c(C)c1 here?
**A.** Its Potency is “inactive”.

**Q.** Which Potency does the source give for CC(C)=CCCC(C)=CCN1C(=O)[C@]2(OCCC=C[C@H]2C)c2ccccc21 here?
**A.** The Potency was “inactive”.

**Q.** For COC(=O)N[C@@H](c1ccccc1)C(C(=O)OC)C(=O)OC, which Potency is on record?
**A.** The Potency was “inactive”.

**Q.** With CCCCCCCc1cc2ccccc2c2c(C(=O)OC)c(C)c(C(=O)OC)n12 as the molecule, how does the Potency read?
**A.** The Potency was 944 nM (active).

**Q.** With COC(=O)[C@]1(CC=Cc2ccccc2)C=C[C@@H](C)[C@H](c2ccccc2Br)N1C(=O)C(F)(F)F as the molecule, how does the Potency read?
**A.** The Potency was “inactive”.

**Q.** For COc1cc(C(CC2=C(c3ccccc3)Cc3ccccc32)NC(=O)C(F)(F)F)cc(OC)c1OC (centres undefined), which Potency is on record?
**A.** Its Potency is “inactive”.
